Compound activity (PubChem BioAssay)
KDM5B inhibitor – KDM5B demethylase inhibition; Q9UGL1; KDM5B demethylase, FDH-coupled NADH fluorescence (FDH is formaldehyde dehydrogenase); Potency, µM (series often up to 57.7 µM), hits mostly inhibitors; 220,000 tested, 2.6% active; active = well fitted inhibition curve with a large enough effect; also: nearly all actives have a fitted effect of over 70% in size
Target sequence (Q9UGL1 whole entry, looked up): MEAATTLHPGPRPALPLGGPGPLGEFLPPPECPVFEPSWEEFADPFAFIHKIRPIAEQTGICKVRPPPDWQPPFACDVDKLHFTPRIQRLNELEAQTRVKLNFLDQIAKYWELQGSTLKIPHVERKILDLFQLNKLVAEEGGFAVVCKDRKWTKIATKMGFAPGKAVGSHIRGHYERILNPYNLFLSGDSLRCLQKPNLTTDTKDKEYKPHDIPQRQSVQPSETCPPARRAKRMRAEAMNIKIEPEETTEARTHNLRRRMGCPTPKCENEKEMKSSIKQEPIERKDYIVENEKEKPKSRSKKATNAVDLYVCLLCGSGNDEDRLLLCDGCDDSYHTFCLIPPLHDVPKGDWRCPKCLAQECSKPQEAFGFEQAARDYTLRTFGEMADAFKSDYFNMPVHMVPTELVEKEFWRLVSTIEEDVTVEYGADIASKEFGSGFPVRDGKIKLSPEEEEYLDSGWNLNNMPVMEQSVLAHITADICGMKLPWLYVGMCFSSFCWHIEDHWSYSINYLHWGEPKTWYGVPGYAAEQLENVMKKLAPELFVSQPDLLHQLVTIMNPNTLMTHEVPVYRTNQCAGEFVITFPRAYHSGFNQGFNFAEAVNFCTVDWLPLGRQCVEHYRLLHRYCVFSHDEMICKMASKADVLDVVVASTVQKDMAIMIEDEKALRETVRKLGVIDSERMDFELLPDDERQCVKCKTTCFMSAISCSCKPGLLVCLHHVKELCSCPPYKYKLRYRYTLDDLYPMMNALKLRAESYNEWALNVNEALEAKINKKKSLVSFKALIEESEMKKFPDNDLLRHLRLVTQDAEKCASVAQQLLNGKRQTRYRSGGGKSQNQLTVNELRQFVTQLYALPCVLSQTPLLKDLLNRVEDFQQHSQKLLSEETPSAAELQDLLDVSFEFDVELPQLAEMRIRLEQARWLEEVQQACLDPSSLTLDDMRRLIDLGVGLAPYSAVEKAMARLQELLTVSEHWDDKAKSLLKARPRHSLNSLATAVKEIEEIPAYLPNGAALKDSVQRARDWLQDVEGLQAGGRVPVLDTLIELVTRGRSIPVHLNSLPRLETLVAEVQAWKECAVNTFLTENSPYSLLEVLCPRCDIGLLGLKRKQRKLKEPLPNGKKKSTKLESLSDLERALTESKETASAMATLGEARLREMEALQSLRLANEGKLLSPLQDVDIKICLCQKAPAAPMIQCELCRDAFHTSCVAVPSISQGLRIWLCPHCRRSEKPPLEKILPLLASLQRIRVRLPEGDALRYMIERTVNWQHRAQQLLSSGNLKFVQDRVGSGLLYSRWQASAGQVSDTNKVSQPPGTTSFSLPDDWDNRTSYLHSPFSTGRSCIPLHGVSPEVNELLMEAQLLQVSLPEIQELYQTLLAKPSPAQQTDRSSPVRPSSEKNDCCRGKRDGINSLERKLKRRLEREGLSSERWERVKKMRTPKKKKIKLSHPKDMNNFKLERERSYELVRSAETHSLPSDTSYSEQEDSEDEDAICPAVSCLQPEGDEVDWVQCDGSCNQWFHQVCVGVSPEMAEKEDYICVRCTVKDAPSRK
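Compound dilutions met 200 nM (final) KDM5BΔAP for 10 min at room temperature before substrate addition. The substrate mix held 12.5 µM H3K4me3 with cofactors 25 µM α-ketoglutarate and 50 µM Fe²⁺. NADH signal gain over 30 min defined activity.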
Numbers stand for hits; - = inactive. Only a selection was taken, and hits are over-represented in it overall.

SMILES	KDM5B inhibitor
COc1cc(C(=O)N2CCC(N3CCCCC3)CC2)cc(OC)c1C	-
Cc1cc(Cl)ccc1S(=O)(=O)N1CCc2nn(C)c(=O)n2CC1	-
COc1cccc(CNC(=O)[C@@H]2C[C@@H](O)CN2C2CCN(C(=O)CC(C)C)CC2)c1	-
Cc1cn2nc(C(=O)Nc3ccc(Cl)cc3)cc2c(N(C)Cc2ccccc2)n1	28µM
COc1ccc(CN2C(=O)CO[C@H]3CN(c4nccc(C)n4)C[C@H]32)cc1	35.5µM
COc1ccc(NC(=O)CCc2cc3cc(C)ccc3[nH]c2=O)c(OC)c1	-
Cc1ccc(NC(=O)c2nn(C)c(=O)c3ccccc23)cc1Cl	-
O=C(c1cc(Br)cn2ccnc12)N1CCCC1	35.5µM
COc1ccc(CN2C(=O)CO[C@H]3CN(S(=O)(=O)c4ccccc4)C[C@H]32)cc1	-
CCc1ccc(NC(=O)Nc2cccc(-c3nnc4n3CCCC4)c2)cc1	-
OC(CNC/C=C/c1ccccc1)c1ccccc1 (configuration not stated)	-
Cn1cnc2ccc(Nc3ccccc3)nc2c1=O	-
O=C(NC1CC1)c1ccc(NS(=O)(=O)c2ccccc2C(F)(F)F)cc1	-
Cn1ncc2c(C(=O)NC3CC3)cc(-c3ccc(F)cc3)nc21	112µM
CCOCCCNC(=O)c1cc(-c2ccccc2)nc2ccccc12	-
O=C(c1nc(-c2cccc(C(F)(F)F)c2)c2cnccn12)N1CCCC1	32µM
COc1cccc(CNc2cc(Cl)nc3ccnn23)c1	-
CCc1noc(-c2cn(C3CCN(C(=O)c4cccc5[nH]ccc45)CC3)nn2)n1	32µM
Cc1oc2cc(OC(=O)c3ccco3)ccc2c(=O)c1-c1ccc(Br)cc1	-
Cc1ccc(-n2nc(-c3cccc(C)c3)c(C)c2-c2cccc(C)c2)cc1	-
O=C(Nc1cccc(N2CCCC2=O)c1)c1nn(-c2ccccc2)c(=O)c2ccccc12	-
CN(C)CCCC(=O)N1CCC2(CC1)CN(C(=O)CCC(=O)O)CCO2	-
COc1ccc(C2Cn3nnc(C(=O)N4CCN(C(=O)Cc5ccc(F)cc5)CC4)c3CO2)cc1 (configuration not stated)	-
CCn1nc(C(=O)Nc2nc(-c3ccc(NC(C)=O)cc3)cs2)c2ccccc2c1=O	-
C/C(=N/NC(=O)OC(C)(C)C)c1ccccc1Cl	-
SMILES	KDM5B inhibitor
Cc1cccc(C(=O)NCC2Cn3cccc3C(=O)N2Cc2ccccc2)c1 (configuration not stated)	-
CCc1noc(-c2ccn3c(CNC(=O)c4cc(C)cc(C)c4)nnc3c2)n1	-
CCOc1cc(C=O)cc(Br)c1OCc1cccc(C)c1	-
O=C1CC(c2cccc(Cl)c2)CC2=C1C=Nc1ccccc1N2 (configuration not stated)	-
O=C(Cc1ccc([N+](=O)[O-])cc1)Nc1ccc2oc(C3CC3)nc2c1	-
CCc1nc2c(c(-c3ccc(O)cc3)n1)CCN(Cc1ccc(C)cc1)CC2	-
Cc1ccsc1CN(C)Cc1ccccc1	-
CC1CCCN(S(=O)(=O)c2cc(C(=O)OCc3nc4ccccc4o3)ccc2Cl)C1 (configuration not stated)	-
CCCn1nc(C(=O)Nc2nc3ccccc3s2)c2ccccc2c1=O	-
CC(=O)c1ccc(C(=O)Nc2nc3ccc(S(=O)(=O)N(C)C)cc3s2)cc1	-
CCc1noc(-c2ccn3c(CNC(=O)c4ccccc4Cl)nnc3c2)n1	-
O=C(Nc1ccccc1)C1CCN(C(=O)CCc2ncc(-c3ccc(Cl)cc3)o2)CC1	-
O=C(O)C1=NOC2CN(Cc3cccc(C(F)(F)F)c3)CC12 (configuration not stated)	100µM
COc1ccc(C)cc1NC(=O)Cn1c(C(=O)c2cccc(F)c2)nc2ccccc21	-
O=C(c1ccccc1F)N1CCc2nc(-c3ccc(Cl)cc3)nc(-c3ccccc3)c2C1	-
CCn1c(CN(C)C)nnc1C1CCN(C(=O)CN(C)c2ccccc2)CC1	-
CC(C)(C)C(=O)NC(c1ccc(Cl)cc1)c1cccnc1 (configuration not stated)	-
Cc1ccccc1-c1nc2cnccn2c1NCCC(=O)NC1CCCCC1	28µM
O=C1Nc2ccc(-c3ccsc3)cc2C(=O)N2C[C@H](O)C[C@@H]12	-
COc1cccc(C(O)c2nc(C(=O)N3CCN(c4ccccn4)CC3)c(C)o2)c1 (configuration not stated)	25µM
Clc1ccc(-c2nc(C3CC3)nc3c2CCN(Cc2ccccc2)CC3)cc1	-
Cc1cccc(NC(=O)COc2cccc(/C=N/O)c2)c1C	-
COC(=O)c1c(C)oc2ccc(OC(=O)C(C)(C)C)cc12	-
Cc1nc(CN2Cc3nc(Nc4ccccc4)ccc3OCC2=O)cs1	-
COC[C@H]1C[C@@H](NC(=O)c2cc(C)on2)[C@H](O)[C@@H]1O	-
